Inconclusive results are not listed. Active and inactive are the calls of the source. Unless noted, calls follow the shape of the full dose curve.
Key:
[1] = target: Glucocorticoid receptor (Homo sapiens) (UniProt P04150); assay: qHTS assay for small molecule agonists of glucocorticoid receptor signaling (AID 588532; active = well fitted curve in the direction sought with a large enough effect in the signal ratio, with a control signal flat; the % refers to the signal ratio;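 also: 100% = dexamethasone at 0.1 µM and 0% = DMSO only wells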); conditions: HeLa MMTV-bla, beta-lactamase ratio, agonist, 18 h; activation: stronger effect = higher value, percent of dexamethasone control, DMSO zero
Procedure, shortened: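 Using MMTV-bla HeLa cells in medium with 1% stripped FBS and 25 mM HEPES, compounds were titrated and incubated overnight-length (18 h). Beta-lactamase cleavage of CCF4 was quantified by dual-emission fluorescence.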

[2] = target: Glucocorticoid receptor (Homo sapiens) (UniProt P04150); assay: qHTS assay for small molecule antagonists of glucocorticoid receptor signaling (AID 588533; active = well fitted inhibition curve with a large enough effect in the signal ratio, with a control signal flat, not every such curve was filed as active; the % refers to the signal ratio;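 also: cells stimulated with 2 nM dexamethasone as agonist; % is scaled to controls: 0 for no effect and ±100 for the full control effect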)
Procedure, shortened: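 Antagonist-mode qHTS: compound titrations added to GRE-bla HeLa cells, then dexamethasone 2 nM final; 18 h, 37 C. CCF4 FRET fluorescence normalized to dexamethasone and DMSO; IC50 from Hill fit.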

[3] = target: Peroxisome proliferator-activated receptor delta (Homo sapiens) (UniProt Q03181); assay: qHTS assay for small molecule agonists of peroxisome proliferator-activated receptor delta signaling (AID 588534);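 also: 0% = DMSO basal wells and 100% = positive control agonist at 10 µM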
Procedure, shortened: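 Agonist-mode beta-lactamase reporter readout (CCF4 dye, 2 h at RT) after 18 h at 37 °C exposure to a titration; Hill-equation fitting gave EC50 and maximal response.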

[4] = target: Thyroid hormone receptor beta (Homo sapiens) (UniProt P10828); assay: qHTS assay for small molecule agonists of thyroid hormone receptor beta signaling (AID 588545);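 also: 0% = DMSO only and 100% = 10 nM T3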
Procedure, shortened: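 Beta-lactamase reporter activity under TR response element control is measured in HEK 293 cells after 18 hrs compound exposure. Signal is ratiometric CCF4 fluorescence, 460/530 nm.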

[5] = qHTS assay for small molecule antagonists of retinoid X receptor alpha signaling (AID 588546; active = well fitted inhibition curve with a large enough effect in the signal ratio, with a control signal flat, not every such curve was filed as active; the % refers to the signal ratio; also: potency is read from the fitted curve at half-maximal effect;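 as to max response: cells stimulated with 9-cis-retinoic acid as agonist; % is scaled to controls: 0 for no effect and ±100 for the full control effect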); conditions: HEK293T RXRa-UAS-bla, beta-lactamase ratio, antagonist mode; measured here: W530 green channel, cytotoxicity proxy
Procedure, shortened: (§1)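 Beta-lactamase reporter inhibition, read as CCF4 fluorescence ratio (ex 405, em 460/530 nm) after 2 h at RT. HEK293T UAS-bla cells, 2500/well, were stimulated with 9-cis-RA at 500 or 100 nM final alongside test compound for 18 h at 37 C.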

[6] = target: Retinoic acid receptor RXR-alpha (Homo sapiens) (UniProt P19793); assay: as above; conditions: HEK293T RXRa-UAS-bla, beta-lactamase ratio, antagonist mode
Procedure, shortened: as §1

[7] = qHTS assay for small molecule activators of the p53 signaling pathway (AID 651743; active = well fitted activation curve with a large enough effect in the signal ratio, not every such curve was filed as active; the % refers to the signal ratio; also: potency is read from the fitted curve at half-maximal effect; as to activation: series mostly up to about 92 µM; % of control where 0% means no effect); conditions: HCT-116 p53RE-bla, beta-lactamase FRET ratio, 16 h; activation: stronger effect = higher value
Procedure, shortened: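 After 16 hours compound treatment at 37 C, HCT-116 cells stably expressing p53RE-driven beta-lactamase were loaded with LiveBLAzer B/G FRET substrate for 2 hours at room temperature. Fluorescence intensity served as the p53 activation read-out.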

[8] = qHTS assay for environmental chemicals that activate the Aryl hydrocarbon Receptor (AhR) signaling pathway (AID 651777; active = well fitted curve in the direction sought with a large enough effect; an effect the other way counts as inactive or inconclusive; also: % of control where 0% means no effect; nearly all actives have a fitted effect of over 15% in size); conditions: 1A2-DRE human hepatoma cells, luciferase, 24 h; activation: stronger effect = higher value
Procedure, shortened: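 AhR activation is scored as a rise in luciferase from a stable DRE–CYP1A2 promoter construct in human hepatoma cells. Treatment lasts 24 hr at 37 C; detection uses One-Glo after 30 min at room temperature.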

[9] = qHTS assay for small molecule agonists of the antioxidant response element (ARE) signaling pathway measured by Nrf2-dependant transcriptional activity (AID 720636; active = well fitted curve in the direction sought with a large enough effect in the repeat runs; an effect the other way counts as inactive or inconclusive;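 also: HepG2 cells with an ARE-driven luciferase reporter; % of control where 0% means no effect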)
Procedure, shortened: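 First, ARE-luc HepG2 cells attached for 6 hr at 37 C in 1% dialyzed FBS medium. Next, compound or DMSO was added and incubated 16 hr. Finally, ONE-Glo reagent was added and luminescence measured after 30 min.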

[10] = qHTS assay for small molecule agonists of the antioxidant response element (ARE) signaling pathway measured by Nrf2-dependant transcriptional activity - cell viability counter screen (AID 720653; active = well fitted curve in the direction sought with a large enough effect in the repeat runs; an effect the other way counts as inactive or inconclusive; also: % is scaled to controls: 0 for no effect and ±100 for the full control effect); conditions: ARE-bla HepG2 viability, CellTiter-Glo ATP luminescence, 16 h; max response: stronger effect = lower value
Procedure, shortened: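 Cytotoxicity counter screen: intracellular ATP quantified by CellTiter-Glo luminescence in the same ARE-bla HepG2 plates, after 16 h compound exposure and a 2 h beta-lactamase substrate step.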

[11] = qHTS assay for cell viability of HEK293 cells (AID 743288; active = well fitted curve in the direction sought with a large enough effect; an effect the other way counts as inactive or inconclusive; also: % is scaled to controls: 0 for no effect and ±100 for the full control effect; nearly all actives have a fitted effect of over 50% in size); conditions: ATP luminescence (CellTiter-Glo), 18 h; max response: stronger effect = lower value
Procedure, shortened: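 ATP luminescence (CellTiter-Glo) reports metabolically competent cell number after parental HEK293 cells, 2,000/well, were treated with DMSO-dissolved compounds for 18 h at 37 C; reagent incubation 30 min, room temperature.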

[12] = target: Vitamin D3 receptor (Homo sapiens) (UniProt P11473); assay: qHTS assay for small molecule agonists of vitamin D receptor signaling (AID 588543);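 also: 0% = DMSO basal and 100% = reference agonist control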
Procedure, shortened: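 β-lactamase reporter, VDR-UAS-bla HEK293T, agonist mode. Cells plated 5 h at 37 °C, compound titration 16 h at 37 °C, CCF4 dye 2 h RT, ratio 460/530 nm. Hill fit → EC50, efficacy vs 50 nM 1α,25-(OH)2D3.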

[13] = qHTS assay for small molecule agonists of retinoid X receptor alpha signaling (AID 588544); conditions: HEK293T RXRa-UAS-bla, beta-lactamase reporter, 18 h; 530 nm emission;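 as to activation: 0% = DMSO basal wells and 100% = reference agonist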
[14] = target: Retinoic acid receptor RXR-alpha (Homo sapiens) (UniProt P19793); assay: as above
[15] = target: Thyroid hormone receptor beta (Homo sapiens) (UniProt P10828); assay: qHTS assay for small molecule antagonists of thyroid hormone receptor beta signaling (AID 588547; active = well fitted inhibition curve with a large enough effect in the signal ratio, with a control signal flat, not every such curve was filed as active; the % refers to the signal ratio; also: potency is read from the fitted curve at half-maximal effect); conditions: TR-UAS-bla HEK293, beta-lactamase ratio, antagonist mode, 18 h
Procedure, shortened: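 Inhibition of T3-driven (0.4nM final) beta-lactamase reporter activity was measured over 0.59 nM to 92 uM compound after 18 h at 37 C. The cells were GripTite HEK293 TR-UAS-bla in charcoal/dextran-stripped serum, with CCF4 ratio read-out and IC50 from Hill fits.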

[16] = qHTS assay for small molecule agonists of the antioxidant response element (ARE) signaling pathway (AID 651741; active = well fitted activation curve with a large enough effect in the signal ratio; the % refers to the signal ratio; also: potency is read from the fitted curve at half-maximal effect)
Procedure, shortened: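 Beta-lactamase reporter under ARE control in HepG2 cells, 2,000 per well, was induced by 16 h compound treatment at 37 C. Read-out was fluorescence from LiveBLAzer B/G FRET substrate after 2 h at room temperature.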

[17] = target: Peroxisome proliferator-activated receptor alpha (Homo sapiens) (UniProt Q07869); assay: qHTS assay for small molecule agonists of the peroxisome proliferator-activated receptor alpha (PPARalpha) signaling pathway (AID 651778; active = well fitted curve in the direction sought with a large enough effect; an effect the other way counts as inactive or inconclusive; also: % of control where 0% means no effect); conditions: PathHunter PPARalpha complementation, chemiluminescence, 6 h; max response: stronger effect = higher value
Procedure, shortened: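 Chemiluminescence from complemented enzyme reported PPARalpha activation in cells after 6 hr of compound treatment at 37 C. The detection reagent was incubated for 60 min at room temperature, and compounds were scored as agonists.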

[18] = qHTS assay for cell viability of the p53RE-bla HCT-116 cell line (AID 743292; active = well fitted curve in the direction sought with a large enough effect; an effect the other way counts as inactive or inconclusive; also: % is scaled to controls: 0 for no effect and ±100 for the full control effect; nearly all actives have a fitted effect of over 55% in size)
Procedure, shortened: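 Quantitative high-throughput format: compounds in DMSO were pinned onto p53RE-bla HCT-116 cells (4,000/well) and incubated 16 h at 37 C. Total intracellular ATP, read by CellTiter-Glo luminescence, reflects viable cell number.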

[19] = target: Nuclear receptor subfamily 1 group I member 2 (Rattus norvegicus) (UniProt Q9R1A7); assay: qHTS assay for small molecule activators of the rat pregnane X receptor (rPXR) signaling pathway (AID 651751; call rule not given here; also: 0% is about no effect); conditions: rPXR reporter cells, luciferase (One-Glo), 24 h
[20] = qHTS assay for small molecule activators of the human pregnane X receptor (PXR) signaling pathway (AID 720659; call rule not given here; also: 0% is about no effect)
[21] = qHTS assay for small molecule activators of the nuclear factor-kappa B (NF-kB) signaling pathway (AID 651749; active = well fitted activation curve with a large enough effect in the signal ratio; the % refers to the signal ratio; also: series mostly up to about 77 µM; % of control where 0% means no effect); conditions: NF-kB-bla ME-180 cells, beta-lactamase FRET ratio, 16 h; activation: stronger effect = higher value
Procedure, shortened: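 Activation measured after 16 hr compound treatment at 37C, 5% CO2, of 2,000 ME-180 cells/well stably expressing an NF-kB response element–driven beta-lactamase reporter, via FRET-disruption fluorescence.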

[22] = qHTS assay for small molecule antagonists of peroxisome proliferator-activated receptor delta signaling (AID 588535; active = well fitted inhibition curve with a large enough effect in the signal ratio, with a control signal flat, not every such curve was filed as active; the % refers to the signal ratio;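 as to max response: cells co-treated with a PPAR-delta agonist as stimulator during compound exposure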); conditions: HEK293T PPARd-UAS-bla, beta-lactamase FRET ratio, 18 h; 460 nm channel
Procedure, shortened: (§2)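 Titrations were run on PPAR-delta-UAS-bla HEK293T cells in charcoal/dextran-stripped serum, incubated 18 h at 37 C. CCF4 fluorescence (460/530 nm) after 2 h RT; Hill equation yields IC50 and maximal response.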

[23] = target: Peroxisome proliferator-activated receptor delta (Homo sapiens) (UniProt Q03181); assay: as above
Procedure, shortened: as §2

[24] = target: Peroxisome proliferator-activated receptor gamma (Homo sapiens) (UniProt P37231); assay: qHTS assay for small molecule antagonists of peroxisome proliferator-activated receptor gamma signaling (AID 588537; active = well fitted inhibition curve with a large enough effect in the signal ratio, with a control signal flat, not every such curve was filed as active; the % refers to the signal ratio;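 also: reporter cells co-stimulated with 50 nM rosiglitazone agonist during compound treatment; % of control where 0% means no effect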)
Procedure, shortened: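 Antagonist-mode β-lactamase reporter screen run as a titration series. HEK293 PPARγ-UAS-bla cells are stimulated with rosiglitazone (50 nM final) for 16 h, then CCF4 is read at 460/530 nm. Data are scaled between DMSO and rosiglitazone and fitted to the Hill equation.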

[25] = target: Vitamin D3 receptor (Homo sapiens) (UniProt P11473); assay: qHTS assay for small molecule antagonists of vitamin D receptor signaling (AID 588541);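 also: receptor activated by calcitriol during compound treatment; series mostly up to about 77 µM; % is scaled to controls: 0 for no effect and ±100 for the full control effect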
Procedure, shortened: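 Antagonist-mode beta-lactamase reporter assay: HEK293T VDR-UAS-bla cells were exposed to titrated compound alongside 1-alpha,25-dihydroxyvitamin D3 at 3 nM final for 16 h. Values were normalized to the 50 nM agonist control and DMSO basal, with IC50 and efficacy from Hill equation fits.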

Sequence of Glucocorticoid receptor (Homo sapiens) (P04150 whole entry, looked up): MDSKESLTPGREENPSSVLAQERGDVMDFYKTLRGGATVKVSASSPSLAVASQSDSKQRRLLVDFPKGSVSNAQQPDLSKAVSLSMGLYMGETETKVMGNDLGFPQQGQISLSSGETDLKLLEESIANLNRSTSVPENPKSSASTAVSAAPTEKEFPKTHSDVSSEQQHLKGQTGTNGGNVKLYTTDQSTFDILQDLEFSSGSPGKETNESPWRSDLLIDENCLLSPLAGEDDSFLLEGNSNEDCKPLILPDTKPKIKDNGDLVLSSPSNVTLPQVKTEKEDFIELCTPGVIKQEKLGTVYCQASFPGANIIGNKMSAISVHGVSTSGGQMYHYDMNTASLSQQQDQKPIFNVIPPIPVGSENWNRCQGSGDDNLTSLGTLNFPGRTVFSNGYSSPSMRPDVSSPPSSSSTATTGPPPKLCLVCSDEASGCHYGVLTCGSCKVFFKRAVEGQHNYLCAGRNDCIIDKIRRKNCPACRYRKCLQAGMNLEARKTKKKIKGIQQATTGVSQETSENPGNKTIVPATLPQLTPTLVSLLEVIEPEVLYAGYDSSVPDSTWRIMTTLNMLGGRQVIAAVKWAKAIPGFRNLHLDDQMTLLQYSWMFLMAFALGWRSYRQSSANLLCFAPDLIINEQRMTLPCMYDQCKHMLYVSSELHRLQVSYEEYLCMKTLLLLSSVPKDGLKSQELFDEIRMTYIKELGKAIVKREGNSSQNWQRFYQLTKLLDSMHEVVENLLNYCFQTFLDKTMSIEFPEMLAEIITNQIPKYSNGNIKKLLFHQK
Sequence of Retinoic acid receptor RXR-alpha (Homo sapiens) (P19793 whole entry, looked up): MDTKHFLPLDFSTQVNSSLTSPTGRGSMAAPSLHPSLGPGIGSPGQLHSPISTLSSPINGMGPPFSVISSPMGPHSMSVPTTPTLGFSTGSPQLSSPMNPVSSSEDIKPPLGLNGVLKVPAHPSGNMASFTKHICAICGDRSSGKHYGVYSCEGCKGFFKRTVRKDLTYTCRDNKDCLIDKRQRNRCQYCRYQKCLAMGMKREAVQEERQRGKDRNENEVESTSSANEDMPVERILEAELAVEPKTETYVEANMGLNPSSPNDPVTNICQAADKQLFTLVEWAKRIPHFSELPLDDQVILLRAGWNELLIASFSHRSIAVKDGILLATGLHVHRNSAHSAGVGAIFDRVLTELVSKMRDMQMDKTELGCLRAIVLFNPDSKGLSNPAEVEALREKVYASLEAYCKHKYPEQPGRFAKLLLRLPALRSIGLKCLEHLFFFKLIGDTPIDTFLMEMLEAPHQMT
Sequence of Thyroid hormone receptor beta (Homo sapiens) (P10828 whole entry, looked up): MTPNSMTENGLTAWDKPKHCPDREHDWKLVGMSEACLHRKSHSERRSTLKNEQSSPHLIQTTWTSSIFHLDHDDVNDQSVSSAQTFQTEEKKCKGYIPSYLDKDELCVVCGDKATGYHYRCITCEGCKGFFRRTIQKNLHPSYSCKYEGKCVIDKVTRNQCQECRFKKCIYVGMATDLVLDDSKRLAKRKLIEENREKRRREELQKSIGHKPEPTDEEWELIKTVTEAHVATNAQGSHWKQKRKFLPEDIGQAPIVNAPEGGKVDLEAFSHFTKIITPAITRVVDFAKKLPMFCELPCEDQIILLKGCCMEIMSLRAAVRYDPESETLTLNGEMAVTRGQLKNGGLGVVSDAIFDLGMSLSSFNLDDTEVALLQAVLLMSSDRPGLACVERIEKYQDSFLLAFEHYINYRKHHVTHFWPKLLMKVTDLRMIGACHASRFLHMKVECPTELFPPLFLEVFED
Sequence of Vitamin D3 receptor (Homo sapiens) (P11473 whole entry, looked up): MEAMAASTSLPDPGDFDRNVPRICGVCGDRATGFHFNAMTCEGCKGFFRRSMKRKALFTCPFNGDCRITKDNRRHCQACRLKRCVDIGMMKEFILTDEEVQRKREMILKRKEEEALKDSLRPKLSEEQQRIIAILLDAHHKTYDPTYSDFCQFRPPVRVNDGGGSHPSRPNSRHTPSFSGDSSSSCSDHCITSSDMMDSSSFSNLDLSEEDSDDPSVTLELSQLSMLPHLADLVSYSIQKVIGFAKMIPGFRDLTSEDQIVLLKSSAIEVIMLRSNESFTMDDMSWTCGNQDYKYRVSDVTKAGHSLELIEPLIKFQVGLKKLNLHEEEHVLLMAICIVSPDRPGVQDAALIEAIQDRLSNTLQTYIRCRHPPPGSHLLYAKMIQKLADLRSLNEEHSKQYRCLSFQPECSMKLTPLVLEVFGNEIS
Sequence of Peroxisome proliferator-activated receptor alpha (Homo sapiens) (Q07869 whole entry, looked up): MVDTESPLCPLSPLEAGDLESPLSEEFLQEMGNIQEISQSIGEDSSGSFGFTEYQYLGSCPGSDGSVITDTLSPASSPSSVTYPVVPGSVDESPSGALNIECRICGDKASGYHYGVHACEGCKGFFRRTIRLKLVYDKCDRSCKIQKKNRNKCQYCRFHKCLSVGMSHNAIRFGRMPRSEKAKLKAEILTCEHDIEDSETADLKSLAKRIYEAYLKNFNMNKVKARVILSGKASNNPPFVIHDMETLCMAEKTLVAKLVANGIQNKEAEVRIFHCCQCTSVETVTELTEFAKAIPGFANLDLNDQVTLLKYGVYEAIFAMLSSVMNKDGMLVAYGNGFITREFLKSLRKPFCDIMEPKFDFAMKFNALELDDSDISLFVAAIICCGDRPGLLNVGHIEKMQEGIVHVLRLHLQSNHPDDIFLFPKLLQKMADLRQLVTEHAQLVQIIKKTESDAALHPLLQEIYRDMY
Sequence of Peroxisome proliferator-activated receptor delta (Homo sapiens) (Q03181 whole entry, looked up): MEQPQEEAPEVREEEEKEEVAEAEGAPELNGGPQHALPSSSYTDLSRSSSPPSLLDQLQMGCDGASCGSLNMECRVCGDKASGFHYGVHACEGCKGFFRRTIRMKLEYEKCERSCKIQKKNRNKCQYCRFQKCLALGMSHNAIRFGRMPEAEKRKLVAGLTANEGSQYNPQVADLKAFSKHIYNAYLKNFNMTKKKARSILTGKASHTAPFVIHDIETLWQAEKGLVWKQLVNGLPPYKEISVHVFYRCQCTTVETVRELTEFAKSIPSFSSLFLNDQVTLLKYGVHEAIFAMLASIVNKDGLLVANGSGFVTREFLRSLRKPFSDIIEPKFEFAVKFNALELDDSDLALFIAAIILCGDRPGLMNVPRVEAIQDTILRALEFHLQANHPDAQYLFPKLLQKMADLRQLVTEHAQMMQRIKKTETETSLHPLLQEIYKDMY
Sequence of Nuclear receptor subfamily 1 group I member 2 (Rattus norvegicus) (Q9R1A7 whole entry, looked up): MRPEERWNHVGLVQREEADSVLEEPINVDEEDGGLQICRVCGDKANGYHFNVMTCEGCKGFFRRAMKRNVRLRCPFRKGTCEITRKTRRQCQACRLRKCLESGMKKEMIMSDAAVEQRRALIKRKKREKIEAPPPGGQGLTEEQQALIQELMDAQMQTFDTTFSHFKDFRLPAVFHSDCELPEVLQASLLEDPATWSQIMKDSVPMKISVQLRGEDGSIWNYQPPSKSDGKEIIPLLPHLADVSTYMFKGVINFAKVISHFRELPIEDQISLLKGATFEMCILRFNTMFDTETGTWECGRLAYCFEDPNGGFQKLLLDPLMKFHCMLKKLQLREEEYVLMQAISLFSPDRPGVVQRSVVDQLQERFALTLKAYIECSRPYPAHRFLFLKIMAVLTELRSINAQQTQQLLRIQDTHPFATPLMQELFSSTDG
Sequence of Peroxisome proliferator-activated receptor gamma (Homo sapiens) (P37231 whole entry, looked up): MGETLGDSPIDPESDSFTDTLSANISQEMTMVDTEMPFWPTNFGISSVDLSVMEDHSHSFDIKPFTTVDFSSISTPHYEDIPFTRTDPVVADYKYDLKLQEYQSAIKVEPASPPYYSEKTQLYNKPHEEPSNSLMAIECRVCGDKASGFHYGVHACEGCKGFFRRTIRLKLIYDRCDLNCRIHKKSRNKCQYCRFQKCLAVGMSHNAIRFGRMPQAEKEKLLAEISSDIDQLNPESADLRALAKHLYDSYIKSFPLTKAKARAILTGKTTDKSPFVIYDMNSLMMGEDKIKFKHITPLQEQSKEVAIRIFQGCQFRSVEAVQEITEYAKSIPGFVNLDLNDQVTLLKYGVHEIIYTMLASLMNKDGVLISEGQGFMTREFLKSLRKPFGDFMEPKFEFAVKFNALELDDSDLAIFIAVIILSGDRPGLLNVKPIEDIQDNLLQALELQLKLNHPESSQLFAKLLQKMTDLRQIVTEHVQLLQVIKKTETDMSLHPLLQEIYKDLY

CCOc1cc(Oc2ccc(C(F)(F)F)cc2Cl)ccc1[N+](=O)[O-]
-9.67%: max response [5]
inactive: activation [1] -12.9% | Potency [2] | outcome [3] | Potency [4] | max response [6] -3.17% | activation [7] 3.72% | activation [8] 3.8% | Potency [9] | max response [10] -9.09% | max response [11] -7.71%

CCCCCCCCCCCCCCCCCC#N
inactive: outcome [3]

COC(=O)N(OC)c1ccccc1COc1ccn(-c2ccc(Cl)cc2)n1
-23.9%: max response [13]
active: Potency [6] 3.16 µM | Potency [15] 6.31 µM | Potency [16] 5.45 µM | Potency [7] 5.01 µM
inactive: activation [1] -3.13% | outcome [12] | Potency [14] | Potency [4] | activation [8] 10.6% | max response [17] -0.36% | max response [10] -16.5% | Potency [18] | max response [19] -12.5% | outcome [20]
-0.714%: max response [5]

CC(c1ccc(O)cc1)(c1ccc(O)cc1)c1ccc(O)cc1
inactive: activation [1] -5.2% | outcome [3] | outcome [12] | Potency [4] | activity change % (negative = inhibition) [15] -15% | activation [7] -9.57% | activation [21] 2.37% | activation [8] -4% | max response [17] -5.19% | Potency [9] | max response [10] -3.26% | max response [11] -0.68% | Potency [18] | max response [19] -0.575%
active: Potency [16] 12.2 µM

CCOP(=S)(Oc1cnc(C(C)(C)C)nc1)OC(C)C (centres undefined)
-5.29%: max response [13]
10.2%: max response [5]
inactive: activation [1] 2.58% | Potency [2] | outcome [3] | Potency [23] | Potency [24] | Potency [25] | outcome [12] | Potency [14] | Potency [4] | max response [6] 1.44% | activity change % (negative = inhibition) [15] 4.48% | activation [7] -2.32% | activation [21] -0.139% | activation [8] 6.61% | max response [17] -0.258% | Potency [9] | max response [10] -5.89% | max response [11] -6.73% | max response [19] 6.76%
-24.6%: max response [22]

O=C(O)C(F)(F)C(F)(F)C(F)(F)C(F)(F)C(F)(F)F
6.49%: max response [13]
3.1%: max response [5]
-15.9%: max response [22]
inactive: activation [1] 4.09% | Potency [2] | Potency [23] | Potency [24] | Potency [25] | outcome [12] | Potency [14] | max response [6] -23% | activity change % (negative = inhibition) [15] 8.21% | activation [7] -4.82% | activation [8] 0.455% | max response [17] 4.72% | max response [10] 3.24% | max response [11] -9.96% | Potency [18] | max response [19] 2.05%

Source: PubChem BioAssay (NCATS)
